# Reference: PubChem BioAssay (NCATS)
# Inconclusive results are not listed. Calls of active or inactive are those of the source. Calls follow the shape of the full dose curve.
# Target: Atrial natriuretic peptide receptor 1 (Homo sapiens) (UniProt P16066)
# Assay: Natriuretic polypeptide receptor (hNpr1) antagonism - Pilot CMLD screen (AID 1347052);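 also: cGMP level read as GloSensor luciferase luminescence after agonist stimulation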;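 as to activity change, negative = inhibition: HEK293 cells with hNpr1 stimulated by hNppA peptide at 0.1 nM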
# Conditions: HEK293 hNpr1 GloSensor cGMP luminescence, ANP-stimulated; series mostly up to 9.22 µM; activity change, negative = inhibition: at the top concentration
# % is scaled to controls: 0 for no effect and ±100 for the full control effect; potency is read from the fitted curve at half-maximal effect.
# Atrial natriuretic peptide receptor 1 (Homo sapiens), sequence (P16066 whole entry, looked up): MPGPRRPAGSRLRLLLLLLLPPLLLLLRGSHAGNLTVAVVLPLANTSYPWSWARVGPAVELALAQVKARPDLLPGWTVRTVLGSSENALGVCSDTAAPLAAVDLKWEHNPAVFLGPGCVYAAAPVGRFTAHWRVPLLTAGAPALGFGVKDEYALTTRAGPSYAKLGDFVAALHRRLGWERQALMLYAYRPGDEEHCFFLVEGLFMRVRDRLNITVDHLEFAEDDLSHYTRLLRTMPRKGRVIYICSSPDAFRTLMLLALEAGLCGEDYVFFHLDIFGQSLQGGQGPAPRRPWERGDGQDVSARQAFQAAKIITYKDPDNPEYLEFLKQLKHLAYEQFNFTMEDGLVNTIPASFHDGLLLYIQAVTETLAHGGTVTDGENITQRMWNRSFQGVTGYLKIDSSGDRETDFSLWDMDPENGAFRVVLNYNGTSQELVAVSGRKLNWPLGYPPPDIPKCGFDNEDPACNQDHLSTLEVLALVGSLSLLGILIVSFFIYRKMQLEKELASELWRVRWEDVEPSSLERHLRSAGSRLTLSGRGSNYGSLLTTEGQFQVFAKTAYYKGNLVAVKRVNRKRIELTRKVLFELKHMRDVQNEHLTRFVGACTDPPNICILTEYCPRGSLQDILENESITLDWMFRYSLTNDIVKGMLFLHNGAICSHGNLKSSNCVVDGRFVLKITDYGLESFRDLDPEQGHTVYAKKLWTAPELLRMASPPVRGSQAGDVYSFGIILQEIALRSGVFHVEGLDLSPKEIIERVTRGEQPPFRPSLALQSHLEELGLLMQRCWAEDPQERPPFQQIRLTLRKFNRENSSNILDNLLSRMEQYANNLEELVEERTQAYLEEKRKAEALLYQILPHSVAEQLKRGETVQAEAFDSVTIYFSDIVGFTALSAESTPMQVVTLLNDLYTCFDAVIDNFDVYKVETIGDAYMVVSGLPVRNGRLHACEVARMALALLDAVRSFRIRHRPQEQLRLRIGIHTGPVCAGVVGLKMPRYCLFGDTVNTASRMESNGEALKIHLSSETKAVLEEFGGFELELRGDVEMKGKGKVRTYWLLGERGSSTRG
Structure (SMILES),"activity change, negative = inhibition",Potency
C=CCC(C)(NCc1ccccc1)C(=O)OCC (stereo not given),-2.51% (inactive),–
COC(=O)N[C@H](C[N+](=O)[O-])C(C)(C)C,5.64% (inactive),–
COC(=O)c1ccc(CN2C(=O)[C@]3(O[C@H](C)CC4=CCCC43)c3c(Br)cccc32)cc1 (stereo not given in full),7.06% (inactive),–
CC(C)(C(O)c1ccc([N+](=O)[O-])cc1)[N+](=O)[O-] (stereo not given),0.0248% (inactive),–
CCOC(=O)C1=C(CCl)NC(=O)N(C(C)=O)C1c1ccccc1 (stereo not given),-0.922% (inactive),–
CC(Nc1oc(-c2ccccc2)nc1C(C)(C)C)c1ccccc1 (stereo not given),-1.47% (inactive),–
COC(=O)C[C@H]1c2ccccc2[C@@H]2C(=C[C@@H](C)[C@H]3C(=O)N(O)C(=O)[C@H]32)N1C(=O)OC,5.12% (inactive),–
C=C(C)C(=O)OC[C@H]1CN2[C@H](c3ccc(Br)cc3)[C@H](C)CC[C@H]2C(=O)O1,-0.296% (inactive),–
COC(=O)CC=C1c2ccc(OC)cc2[C@@H](OC)[C@@H]1C,-0.15% (inactive),–
COC1(C#C[C@@H]2C=C[C@H](OC(C)=O)[C@@H](COC(C)=O)O2)CCCCC1,3.59% (inactive),–
COC(=O)N[C@H](C(C(=O)OC)=C(C)NCc1ccccc1)c1ccco1,0.116% (inactive),–
CCC(=O)OC1(C)C(=O)C=C2C=C(c3ccsc3)OC=C2C1=O (stereo not given),-4.48% (inactive),–
CC=CCCN1C=C(C(C)=O)C(c2ccccc2)NC1=O (stereo not given),-2.11% (inactive),–
CCCCCCC#C[C@@H]1C=C[C@H](OC(=O)OCC)[C@@H](COC(=O)OCC)O1,-7.68% (inactive),–
C=CC[C@@]1(c2ccc(Br)cc2OC)Oc2ccccc2-c2nccnc21,-1.18% (inactive),–
CCN1C(=NCCCCO)N[C@@H](CCc2ccccc2)[C@H](C(=O)OC)[C@H]1C,-3.71% (inactive),–
CCN1C(=NCCCOC(C)C)N[C@@H](CCc2ccccc2)[C@H](C(=O)OC)[C@H]1C,8.5% (inactive),–
CCN1C(=O)N(S(=O)(=O)C(F)(F)F)C(c2ccccc2)C(C(=O)OC)=C1C (stereo not given),-6.79% (inactive),–
COC(=O)NC(c1ccccc1)C1(C(=O)OC)C(=O)Cc2ccccc21 (stereo not given),2.75% (inactive),–
COC(=O)CC=C[C@@H](C)[C@@H](COc1ccccc1Br)OC,–,0.944 µM (active)

Structure (SMILES),"activity change, negative = inhibition",Potency
CC=CC1=CC2=CC(=O)C(C)(OC(=O)c3c(C)cc(O)cc3O)C(=O)C2=CO1 (stereo not given),–,inactive
CCOC(=O)CN1C(=O)NC(c2cccc(C(F)(F)F)c2)C(C(=O)OC)=C1C (stereo not given),-7.19% (inactive),–
C#CCCCON=C1C[C@@H](O)[C@H](O)[C@H]2[C@@H]3C(=O)N(C[C@@H]4CCCO4)C(=O)[C@@H]3CC[C@@H]12,3.37% (inactive),–
COC(=O)C(C(=O)OC)c1ccccc1[N+](=O)[O-],-3.57% (inactive),–
C=CCOC(=O)N[C@H](C(C(=O)OC)=C(C)NCc1ccccc1)c1ccc(Br)cc1,-6.45% (inactive),–
O=C(C=Cc1cccc([N+](=O)[O-])c1)c1ccccc1,–,2.99 µM (active)
COC(=O)CC=C[C@@H](C)[C@H](NC(=O)OCC(Cl)(Cl)Cl)c1ccc2ccccc2c1,0.482% (inactive),–
COC(=O)C1=C[C@@]2(c3ccc(OC)cc3[C@@H](OC)[C@@H]2C)[C@@H]2C=C[C@@H]1C2,-1.55% (inactive),–
COc1cc2c(cc1OC)[C@@H]1O[C@](c3ccsc3)(C2)OC2=C1C(=O)OC1(CCCCC1)C2,-1.81% (inactive),–
COc1cc2c(c(OC)c1)[C@H](C=Cc1ccccc1)[C@@H]([C@H](O)CO)OC2,1.23% (inactive),–
COc1ccc(-c2nc(-c3ccccc3)c(NC(C)(C)C)o2)cc1,–,inactive
CCOC(=O)CNC(=O)O[C@@H]1C(=O)c2cc(OC)ccc2O[C@H]1c1cccc(OC)c1,9.2% (inactive),–
C(=Cc1nc(-c2ccccc2)oc1Nc1ccc2ccccc2c1)c1ccccc1,–,inactive
COC(=O)[C@@H]1[C@@H](c2ccccc2)NC(=O)N(Cc2ccccc2)[C@@H]1C,2.01% (inactive),–
C[C@@H]1C=CCCO[C@]12C(=O)N(CC1CC1)c1ccccc12,3.58% (inactive),–
COC(=O)CC(Oc1c(C)n(C)c2ccccc2c1=O)c1ccccc1 (stereo not given),1.4% (inactive),–
CCN1C(=O)NC(CCc2ccccc2)C(C(=O)OC)=C1C (stereo not given),-5.6% (inactive),–
C=CCCCN1C(=O)NC(c2ccccc2)C(C(=O)OC)=C1C (stereo not given),-0.805% (inactive),–
COC(=O)C(c1ccc(OC)c(OC)c1)C1c2ccccc2C=C(C)N1C(=O)OC (stereo not given),-0.264% (inactive),–
COC(=O)c1c(C(=O)OC)c2c3cc(OC)c(OC)cc3ccn2c1C(=O)OC,3.42% (inactive),–
